Laboratory results as given in PubChem BioAssay AID1159580 (chemical genetic matrix, 2015).
The whole screen tested about 5,500 compounds, of which about 2,000 (36%) were called active. Not shown: some 18% with an inconclusive outcome. No stated cut-off is given here; in the data, active means normalized growth mostly below about 0.91 (no sharp cut-off); inconclusive means no clear call, values can overlap the other calls; inactive means mostly above about 0.92. Some of the results follow.

Test: chemical genetic growth profiling, strain panel (AID 1159580);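 further: tested at 20 µM; growth read once vehicle control cultures reached saturation at 30 °C; 1 = growth at the plate median or of vehicle wells; lower values mean less growth of the strain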
Settings: S. cerevisiae deletion strains, growth OD

Measured: normalized growth

CC(C)NCC(O)c1ccc(NS(C)(=O)=O)cc1 (stereo unspecified)
inactive: locus YAL040C, strain CLN3, active compounds read low 1.01 | locus YCL061C, strain MRC1 (second series), active compounds read low 1 | locus YDR363W, strain ESC2, active compounds read low 0.973 | locus YER002W, strain NOP16, active compounds read low 1 | locus YGR078C, strain PAC10, active compounds read low 1.01 | locus YJR075W, strain HOC1, active compounds read low 0.986 | locus YMR263W, strain SAP30, active compounds read low 1 | locus YMR307W, strain GAS1, active compounds read low 1.02 | locus YNL153C, strain GIM3, active compounds read low 1.04 | locus YNL175C, strain NOP13, active compounds read low 1 | locus YNL197C, strain WHI3, active compounds read low 1.01 | locus YNL224C, strain SQS1, active compounds read low 1 | locus YNL322C, strain KRE1, active compounds read low 0.985 | locus YOR083W, strain WHI5 (second series), active compounds read low 1 | locus YPL055C, strain LGE1, active compounds read low 0.977 | locus YPL241C, strain CIN2, active compounds read low 0.999
